Source: PubChem BioAssay (The Scripps Research Institute Molecular Screening Center)
Shown are actives, neighbours in structure and some others; about 2.9% of the full set was active somewhere.
LYPLA2 inh: counter-screen for PME1 inhibitors: inhibitors of human LYPLA2; recombinant LYPLA2, FP-Rh probe fluorescence polarization; inhibition, % at 5.9 µM; hit rate 0.38% among 320,000; AID 2177;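 active means inhibition above the screen-wide mean plus 3 SD, limit set per campaign, cut at about 26% in these data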;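 further: 0% = LYPLA2 with DMSO and 100% = wells lacking LYPLA2 enzyme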
Target sequence (O95372 whole entry, looked up): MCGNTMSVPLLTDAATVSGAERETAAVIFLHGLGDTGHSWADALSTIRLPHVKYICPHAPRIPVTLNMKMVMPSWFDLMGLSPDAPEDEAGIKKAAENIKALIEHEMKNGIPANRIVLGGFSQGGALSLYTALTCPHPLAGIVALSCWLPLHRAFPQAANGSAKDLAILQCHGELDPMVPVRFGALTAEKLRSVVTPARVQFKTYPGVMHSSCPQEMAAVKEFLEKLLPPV
PAFAH1B3 FP inh: inhibitors of human PAFAH1B3; inhibition, % at 3.39 µM; Q15102; recombinant PAFAH1B3, FP-rhodamine probe, fluorescence polarization; AID 492972; hit rate 0.28% among 340,000;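 active means inhibition above the screen-wide average of all tested compounds plus 3 SD, cut at about 25% in these data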;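 further: 0% = enzyme with DMSO only and 100% = wells lacking PAFAH1B3 protein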
LYPLA1 counter: LYPLA1 (human) inhibition in PME1 counter-screen | O75608 | recombinant LYPLA1, FP-Rh probe fluorescence polarization | inhibition, % at 5.9 µM | hit rate 0.16% among 320,000;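 active means inhibition above the mean of all tested compounds plus 3 SD, set per campaign, cut at about 14% in these data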;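 further: inhibitors block serine hydrolase probe labeling of LYPLA1 so polarization falls; 0% = enzyme with DMSO and 100% = wells lacking LYPLA1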
Target sequence (O75608 whole entry, looked up): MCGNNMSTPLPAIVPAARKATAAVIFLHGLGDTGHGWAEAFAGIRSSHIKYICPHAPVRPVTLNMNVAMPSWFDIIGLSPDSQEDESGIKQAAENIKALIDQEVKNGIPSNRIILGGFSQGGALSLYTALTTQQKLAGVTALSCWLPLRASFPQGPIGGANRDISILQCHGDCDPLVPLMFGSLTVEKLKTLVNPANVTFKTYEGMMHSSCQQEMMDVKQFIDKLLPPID
PAFAH2 inh: inhibitors of human PAFAH2. Q99487. recombinant PAFAH2, FP-rhodamine activity probe, fluorescence polarization. inhibition, % at 3.39 µM. hit rate 0.99% among 340,000;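 active means inhibition above the mean over all tested compounds plus 3 SD, cut at about 30% in these data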;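 further: inhibitors block probe labeling of enzyme so polarization drops; 0% = enzyme with DMSO and 100% = wells lacking PAFAH2 protein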
pPAFAH FP inh: pPAFAH (human) enzyme inhibition. Q13093. recombinant pPAFAH, FP-rhodamine probe fluorescence polarization. inhibition, % at 3.39 µM. hit rate 1.5% among 330,000;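 active means inhibition above the mean inhibition across the screen plus 3 SD, cut at about 25% in these data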;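 further: inhibitors block binding of the rhodamine activity-based probe so polarization drops; 0% = enzyme with DMSO and 100% = wells lacking pPAFAH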
PAFAH1B2 FP inh: PAFAH1B2 (human) inhibition. recombinant PAFAH1B2, FP-rhodamine activity probe, fluorescence polarization. inhibition, % at 3.39 µM. hit rate 1.2% among 340,000;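 active means inhibition above the mean of all tested compounds plus 3 SD, cut at about 24% in these data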;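 further: 0% = enzyme with DMSO and 100% = wells lacking PAFAH1B2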
PAFAH1B3 conf FP: PAFAH1B3 (human) inhibition, confirmed | shares compounds with PAFAH1B3 FP inh | recombinant PAFAH1B3, FP-Rh activity-based probe, fluorescence polarization | inhibition, % at 3.39 µM | hit rate 30% among 390;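 active means average inhibition over triplicate runs above the hit cutoff set in the earlier primary screen, cut at about 25% in these data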;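 further: 0% = enzyme with DMSO and 100% = wells lacking PAFAH1B3 protein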
* hit, by the source's call; x = no result given.

SMILES | LYPLA2 inh | PAFAH1B3 FP inh | LYPLA1 counter | PAFAH2 inh | pPAFAH FP inh | PAFAH1B2 FP inh | PAFAH1B3 conf FP
COc1ccccc1C(=O)NNC(=S)NC(=O)c1cccs1 | -2 | 3 | -3 | 4 | 2 | -2 | x
CC(C)Nc1nc(NC(C)C)nc(Oc2ccc(/C=N/O)cc2)n1 | 6 | -7 | 0 | 3 | 5 | 2 | x
FC(F)(F)C1=Nc2cccc3cccc(c23)N1 | x | 35* | x | -2 | x | 19 | 40*
Cc1cccc(NC(=O)NNC(=O)c2ccc3ccccc3c2O)c1 | x | 43* | x | -6 | x | 18 | 82*
Cc1oc(-c2ccccc2Cl)nc1CS(=O)(=O)CC(=O)NC(C)c1ccccc1 (stereo unspecified) | 2 | 4 | 0 | 5 | 8 | 8 | x
CC(C)N1CC=C2C(C#N)=C(N)C(C#N)(C#N)C(c3ccccc3)C2C1 (stereo unspecified) | -1 | 2 | 1 | 0 | 8 | 7 | x
CCOc1ccc(C2=C(C=Nc3c(C)n(C)n(-c4ccccc4)c3=O)C(c3ccc(F)cc3)c3ccccc3O2)cc1 (stereo unspecified) | 13 | -1 | 4 | -1 | -2 | 0 | x
O=C(NNC(=O)c1ccc2ccccc2c1O)NC1CCCCC1 | x | 30* | x | 3 | x | 11 | 25
Cc1ccc(-c2nn(-c3ccccc3)cc2/C=C/C(=O)Nc2nccs2)cc1 | -13 | -2 | -2 | -6 | -1 | 0 | x
NC(=O)NC(=O)COC(=O)c1cccc(NS(=O)(=O)/C=C/c2ccccc2)c1 | 0 | 9 | -3 | 4 | 6 | 7 | x
CCOC(=O)c1c(C)[nH]c(C)c1C(=O)COC(=O)c1ccc([N+](=O)[O-])s1 | -4 | 45* | 3 | 17 | 18 | 18 | 14
Cc1ccc(C(=O)c2cc([N+](=O)[O-])ccc2N2CCCCC2)cc1 | -5 | -3 | 0 | -6 | 5 | 7 | x
COc1ccccc1NC(=O)NNC(=O)c1cc2ccccc2cc1O | 1 | 32* | -2 | 2 | 22 | 10 | 45*
Cc1cccc2cc(/C=N/NC(=O)CN3CCOCC3)c(Cl)nc12 | 5 | 0 | 5 | 2 | 0 | -1 | x
COCCn1cnnc1SCC(=O)Nc1sc2c(c1C#N)CCC2 | 3 | 1 | -1 | 4 | 15 | 11 | x
CN(C(=O)c1ccccc1C(=O)OCC(=O)c1ccccc1)c1ccccc1 | 1 | 5 | 0 | 0 | 1 | 7 | x
C/C(=C\c1ccccc1)C(=O)N1CCN(Cc2ccc3c(c2)OCO3)CC1 | -2 | 11 | -1 | 2 | 1 | 4 | x
COc1ccc(OCC(=O)NCCCNC(=O)COc2ccc(OC)cc2)cc1 | 7 | 9 | 4 | -2 | 3 | 1 | x
COc1ccc(OC)c(CNC(=O)Cc2c(C(=O)O)[nH]c3ccc(Cl)cc23)c1 | 2 | 0 | -3 | 4 | -1 | 10 | x
O=C(COc1ccccc1[N+](=O)[O-])OC1CCS(=O)(=O)C1 (stereo unspecified) | 0 | 12 | 1 | 3 | 0 | 2 | x
COc1cc2c(cc1OC)CN(C(=O)/C=C/c1cc(OC)c(OC)c(OC)c1)CC2 | -4 | 30* | -1 | 25 | -4 | 18 | 9
C=CCN(C)NC(=S)Nc1ccccc1 | -6 | 42* | -3 | 3 | -2 | -2 | 14
N#Cc1cc2c(nc1SCC(=O)N1CCOCC1)CCCCC2 | 2 | 26* | 3 | 1 | 14 | -2 | 9
COc1cccc(/C=N/NC(=O)c2ccc(COc3ccc(Cl)cc3Cl)o2)c1 | -31 | 2 | -12 | 4 | -9 | 5 | x
Cc1ccc(C)c(S(=O)(=O)N2CCN(C(=O)Cn3c(=O)cnc4ccccc43)CC2)c1 | -2 | -3 | 2 | 5 | -16 | 0 | x
SMILES | LYPLA2 inh | PAFAH1B3 FP inh | LYPLA1 counter | PAFAH2 inh | pPAFAH FP inh | PAFAH1B2 FP inh | PAFAH1B3 conf FP
CCOC(=O)CSc1nnc(CSc2nc3sc4c(c3c(=O)[nH]2)CCC4)n1C | 9 | 7 | -2 | 9 | 11 | 3 | x
COc1cc(NC(=O)CN2c3cccc4cccc(c34)S2(=O)=O)cc(OC)c1OC | 3 | -2 | -3 | 3 | 5 | -4 | x
Cc1ccc(NC(=O)NNC(=O)c2cc3ccccc3cc2O)cc1 | -3 | 46* | -2 | -13 | 21 | 21 | 76*
O=C(CNC(=O)C1COc2ccccc2O1)N/N=C/c1ccc(O)cc1O (stereo unspecified) | -5 | 3 | -4 | -3 | 5 | -2 | x
COc1cc(NS(=O)(=O)c2ccc(NC(=S)NC(=O)/C=C/c3ccco3)cc2)ncn1 | x | 29* | x | 27 | x | 9 | 17
COC(=O)c1ccccc1NC1=C/C(=N\S(=O)(=O)c2cccs2)c2ccccc2C1=O | 9 | 55* | -3 | 9 | 21 | 19 | 52*
